# Measured values published in ChEMBL document CHEMBL3988442, “University of Dundee, Small-Polar-MMV Screening Library” (2021).
# Target: Chromo domain-containing protein 1 (Saccharomyces cerevisiae (strain ATCC 204508 / S288c) (Baker's yeast)) (UniProt P32657)
# Assay: ScCHD-1 Enzyme Inhibition Assay
# Format: functional
# Design: scale not given: in the data most compounds retested in dose-response had high values
# Settings: 30 µM
# Chain of Chromo domain-containing protein 1 (Saccharomyces cerevisiae (strain ATCC 204508 / S288c) (Baker's yeast)) (P32657 whole entry, the tested form may be a part): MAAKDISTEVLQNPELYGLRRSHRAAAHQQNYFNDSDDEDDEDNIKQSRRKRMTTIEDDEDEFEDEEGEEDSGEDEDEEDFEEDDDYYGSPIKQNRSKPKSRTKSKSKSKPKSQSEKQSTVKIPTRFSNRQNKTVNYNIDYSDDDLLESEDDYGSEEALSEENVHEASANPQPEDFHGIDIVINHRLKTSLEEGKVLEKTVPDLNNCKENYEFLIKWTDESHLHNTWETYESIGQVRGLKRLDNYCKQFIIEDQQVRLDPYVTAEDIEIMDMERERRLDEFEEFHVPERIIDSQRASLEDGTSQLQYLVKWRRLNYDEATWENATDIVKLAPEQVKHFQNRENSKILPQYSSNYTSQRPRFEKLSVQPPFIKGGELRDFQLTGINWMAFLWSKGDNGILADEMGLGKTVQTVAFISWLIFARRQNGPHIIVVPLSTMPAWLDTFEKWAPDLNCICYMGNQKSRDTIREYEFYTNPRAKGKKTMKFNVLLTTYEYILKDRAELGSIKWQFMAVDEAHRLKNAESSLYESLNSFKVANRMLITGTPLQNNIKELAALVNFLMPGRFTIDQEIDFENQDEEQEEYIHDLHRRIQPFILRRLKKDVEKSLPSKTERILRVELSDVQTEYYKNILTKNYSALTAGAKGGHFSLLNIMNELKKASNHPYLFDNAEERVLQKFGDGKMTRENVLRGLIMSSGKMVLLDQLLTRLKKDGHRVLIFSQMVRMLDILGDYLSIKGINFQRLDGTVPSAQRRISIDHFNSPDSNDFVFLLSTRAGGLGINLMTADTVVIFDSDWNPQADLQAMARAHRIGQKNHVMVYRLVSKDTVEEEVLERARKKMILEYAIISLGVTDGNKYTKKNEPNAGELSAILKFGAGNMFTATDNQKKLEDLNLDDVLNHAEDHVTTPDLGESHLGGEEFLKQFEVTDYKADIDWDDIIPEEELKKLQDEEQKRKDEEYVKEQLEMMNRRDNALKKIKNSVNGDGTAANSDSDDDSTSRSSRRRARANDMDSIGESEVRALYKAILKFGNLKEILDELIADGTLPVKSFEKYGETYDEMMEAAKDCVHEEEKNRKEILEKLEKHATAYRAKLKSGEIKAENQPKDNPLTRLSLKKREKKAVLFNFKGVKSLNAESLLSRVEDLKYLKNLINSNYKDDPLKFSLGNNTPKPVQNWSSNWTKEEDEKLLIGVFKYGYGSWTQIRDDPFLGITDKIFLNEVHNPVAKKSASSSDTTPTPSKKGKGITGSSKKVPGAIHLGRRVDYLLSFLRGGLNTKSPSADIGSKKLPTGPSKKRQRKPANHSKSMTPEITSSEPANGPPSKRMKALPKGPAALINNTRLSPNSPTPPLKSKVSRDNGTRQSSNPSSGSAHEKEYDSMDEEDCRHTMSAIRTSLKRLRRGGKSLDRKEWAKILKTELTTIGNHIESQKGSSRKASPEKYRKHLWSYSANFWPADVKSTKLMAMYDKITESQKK
row,Structure (SMILES),Percent Effect [%]
1,COCCN1CC[C@@H]2O[C@@H](COCC(=O)N3CCCC3)CC[C@@H]21,-5.05
2,O=C(c1ccc[nH]1)N1CCCC(c2cc(C(F)(F)F)[nH]n2)C1 (centres undefined),-3.1
3,O=C(c1coc(COc2cccc(F)c2)n1)N1CC[C@H](O)[C@@H](O)C1,-4.67
4,Cc1nnc2n1CCN(CCOc1ccccc1)C2,-7.58
5,c1ccc(OCCN2CCCC(c3noc(C4CC4)n3)C2)cc1 (centres undefined),-2.68
6,Cn1ccc(CN2CCC(OCCc3ccccc3)CC2)cc1=O,1.89
7,COC1COC2(CCN(Cc3ccccc3Cl)CC2)C1 (centres undefined),0.93
8,COc1cccc(S(=O)(=O)N2CCn3cnc(COCC4CC4)c3C2)c1,-4.77
9,Cc1ncsc1C(=O)N(C)CCc1ccncc1,5.09
10,Cc1cc(C)n(C2CCCN(C(=O)Cc3csc(C)n3)C2)n1 (centres undefined),-6.83
11,O=C(NCCNc1cnccn1)N1CCN(Cc2cccnc2)CC1,-33.3
12,Cc1cc(NC(=O)NCC(C)O)n(C)n1 (centres undefined),-14.2
13,CCc1nccn1C1CCCN(C(=O)c2cnn(C)c2C2CC2)C1 (centres undefined),-2.99
14,CCOCC(O)CN1CCN(C(=O)c2cccnc2OC)CC1 (centres undefined),1.44
15,O=C(CN1CCc2cncnc2C1)NCCOc1ccccc1,-2.98
16,Cc1nc(N2CCCCC2)ncc1C(=O)N1CC(C)(C)[C@@](C)(O)C1,-1.76
17,c1cncc(-c2nccc(CN3CCCC3)n2)c1,-16.2
18,O=C(NC1CCCC1)N1CCCC(c2nccn2Cc2ccncc2)C1 (centres undefined),-4.06
19,Cc1cc(CN2CCOC(CN(C)c3cccnn3)C2)no1 (centres undefined),-18.6
20,Cn1cc(CNCCn2cccn2)c(-c2cccnc2)n1,2.43

row,Structure (SMILES),Percent Effect [%]
1,O=C1NC2(CCN(C(=O)c3ccccc3)CC2)CC1c1cccnc1 (centres undefined),-2.24
2,Cc1cnn(CC2CCCN2Cc2coc(-c3ccccc3)n2)c1 (centres undefined),-6.56
3,Cc1nc(CN2CCOCC3(CCN(c4cccnc4)CC3)C2)cs1,3.31
4,CNS(=O)(=O)c1ccc(C(=O)N2CCCC2Cc2ccccc2)o1 (centres undefined),-9.41
5,CN(CCC(F)(F)F)C(=O)[C@H]1CSCN1C(=O)OC(C)(C)C,-1.07
6,O=C(CN1CCOC(Cn2cccn2)C1)Nc1nncs1 (centres undefined),-22.6
7,CS(=O)(=O)NC1CCCN(C(=O)NCc2cc[nH]n2)C1 (centres undefined),-16.2
8,c1cnc2c(c1)cc(C1CCOCC1)n2CCN1CCOCC1,-12.6
9,CN(C)C(=O)COCc1cncc2c1CCN(Cc1nccn1C)C2,0.222
10,CN(C)S(=O)(=O)N1C[C@@H]2CC[C@H](C1)N(Cc1ccc3nsnc3c1)C2,-5.13
11,CN(C)C(CNC(=O)c1cccc(-n2cnnn2)c1)c1ccccc1Cl (centres undefined),-3.4
12,Cc1cc(C)n(CC2CN(Cc3cscn3)CCO2)n1 (centres undefined),-11.6
13,Cc1ccc(NC2CCN(C(=O)c3c(C)noc3C)CC2)nn1,-7.4
14,Cc1nc(N2CCOCC2)nc2c1CCN(C(=O)NC1CCCC1)CC2,-10.6
15,CCOc1nnc(CN(C)CC2CCCN2c2cccnn2)s1 (centres undefined),-4.84
16,CN1N=C(C(=O)N(Cc2ccco2)C2CC2)CCC1=O,8.43
17,COc1cccc(CNC(CN2CCN(C)CC2)c2ccccc2)c1 (centres undefined),-3.35
18,Cc1csc2c(=O)n3c(nc12)CCN(C(=O)c1cccnc1)CC3,-13
19,CC(C)n1ncc2cc(NC(=O)N3CCC(N4CCCC4)C3)cnc21 (centres undefined),-5.17
